This note sets out measurements from PubChem BioAssay (NCATS).

Activity calls are given as the source filed them. Calls come from the whole dose curve; as a rule, active = well fitted curve in the direction sought with a large enough effect; inconclusive = small, poorly fitted or top-dose-only effect, or effect the other way, or another doubt; inactive = no such curve, though single readings can be large or run the other way.

This assay can be described thus: qHTS for inhibitors of adenylyl cyclases using a fission yeast platform: a pilot screen against the NCATS LOPAC library (AID 1347410). The note with it: S. pombe CHP2027, fbp1-GFP fluorescence, 18 h; series mostly up to 57.5 µM. The text has this:
PI: Charles S. Hoffman Ph.D
Boston College, 140 Commonwealth Ave., Chestnut Hill, MA
Assay Development and Screening Technology Laboratory (ADST)
National Center for Advancing Translational Sciences (NCATS), Rockville, MD
National Institute of Health (NIH), Bethesda, Maryland
The fission yeast Schizosaccharomyces pombe uses a cAMP signaling pathway to link glucose-sensing to Protein Kinase A activity in order to regulate cell growth, sexual development, gluconeogenesis, and exit from stationary phase. Here, we describe the successful functional expression of all ten mammalian adenylyl cyclase (AC) genes, along with the human GNAS G-alpha gene in this organism. By measuring expression of a PKA-repressed fbp1-GFP reporter together with direct measurements of intracellular cAMP levels, one can detect both basal AC activity from all ten AC genes as well as GNAS-stimulated activity from eight of the nine transmembrane ACs (tmACs; AC2-AC9).
Further confirmation and validation of active compounds lead to the identification of diphenyleneiodonium chloride (DPI) as an inhibitor of basal AC activity. This fluorescence based fbp1-GFP-GNAS screening technology could facilitate the development of therapeutic compounds that target GNAS or the ACs, an area in which there is significant unmet need.
The gain-of-signal output is not substantially affected by cytotoxic compounds within the library.
Getz RA, et al., A fission yeast platform for heterologous expression of mammalian adenylyl cyclases and high throughput screening, Cellular Signaling, 2019, 60: 114-121. doi.org/10.1016/j.cellsig.2019.04.010.
PROTOCOL TABLE (as described by Inglese J, Shamu CE and Guy RK. 2007)
SEQUENCE No. (e.g., 1, 2, 3, etc.); […] (e.g., Cells, Incubation, Reagent, etc.); VALUE; DESCRIPTION.
1; Dispense growth medium; 2 uL; black, clear bottom, low base, 1536-well Aurora assay plate.
2; Compounds and control; 23 nL; Kalypsis pin tool (Wako USA) equipped with a 1536-well pin head to transfer to the assay plates.
3; Dispense yeast cells; 2 uL; CHP2027 cells.
4; Incubation; 18 hours (dark at 30C); Non-humidified microbial incubator.
5; Detector; 425V; Fluorescence; laser scanning cytometry.
NOTES (numbers refer to Sequence numbers above)
1. S. pombe growth medium EMM containing histidine, lysine, and uracil was initially dispensed into the assay plate to avoid yeast contamination using a Multidrop Combi dispenser (Thermo Fisher Scientific).
2. 10 mM stock solution of DPI (Sigma-Aldrich D2926) dissolved in DMSO was used as a 16-point dose response positive control, while 1.11 mM DPI stock solution was used as a single point max response positive control. Solvent DMSO was used as the negative control. Control DPI was transferred as a single-dose (column 3; rows 1-32; 1.11 mM stock), and multi-dose (column 4; rows 1-32; 10mM stock; 1:1.5 dilution; 16pnt titration) positive controls. Vehicle control DMSO was pinned into column 1-2, rows 1-32. Lopac compounds were pinned into columns 5-48 resulting to a final concentration range 57 µM to 78.4 nMControl DPI stock (10 mM) was prepared by dissolving 10 mg in 3.18 mL DMSO; while 1.11 mM DPI stock was prepared by mixing 100 uL of 10 mM DPI with 800 uL DMSO. To create the control plates, we initially start with a 384-well compound working plate. With a repeater pipette, (a.) 16 uL/well of 1.11 mM DPI was added to column 3; (b.) 16 uL/well of DMSO was added into rows 2-16 of column 4; (c.) 50 uL/well of DPI added to rows 1 and 2 of column 4; (d.) 32 uL serial dilution (two-thirds-fold) from rows 2 to 16 of column 4 with manual pipette. From the 384-well compound working plate, 7 uL of respective control compound was transferred to respective columns of the 1536-well compound plate using a multichannel pipette.
3. S. pombe CHP2027 (AC9-GNAS-PDE4D2) expressing fbp1-GFP cells were grown at 30C in EMM medium containing histidine, lysine, and uracil. […]
On to `O=C(O)CC[N+](=O)[O-]`, for which the result was inactive.
`CC(C)NC(C)Cc1ccc(I)cc1` (stereo not given): the compound was called inactive.
For `C[C@]12N[C@H](Cc3ccccc31)c1ccccc12` the value was “inactive”; for `CC(C)Oc1cccnc1N(C)C1CCN(Cc2ccccc2)CC1`, “inactive”.
The entry for `NCCc1c[nH]c2ccc(O)cc12` is “inactive”; for `c1ccc2sc(C3(N4CCCCC4)CCCCC3)cc2c1` it is “inactive”; for `C[N+]1(C)C2CCC1CC(OC(=O)C(CO)c1ccccc1)C2` (stereo not given) it is “inactive”.
The entry for `COc1ccc2c(c[n+](C)c3c4cc5c(cc4ccc23)OCO5)c1OC` is “inactive”; for `C=CCN1CC[C@]23CCCCC2[C@H]1Cc1ccc(O)cc13` (stereo not given in full) it is “inactive”.
Turning to `CCCN1CCO[C@@H]2c3cc(O)ccc3OC[C@H]21`, the compound was called inactive.
With `Cn1cnc(CCN)c1`, the compound was called inactive.
On to `CS(=N)(=O)CC[C@H](N)C(=O)O` (stereo not given in full), for which the result was inactive.
For `NC(N)=NOCCC(N)C(=O)O` (stereo not given) the value was “inactive”; for `Clc1cnc(Oc2ccc(Oc3ncc(Cl)cc3Cl)cc2)c(Cl)c1`, “inactive”; for `CC1=NN=C(c2ccc(N)cc2)c2cc3c(cc2C1)OCO3`, “inactive”.
For `C[N+](C)(C)CC(=O)O`, the outcome was inactive.
For the compound `CC[C@@]1(O)C(=O)OCc2c1cc1n(c2=O)Cc2cc3ccccc3nc2-1`, the outcome was inactive.
The entry for `Oc1ccc2c3c1O[C@H]1c4[nH]c5c(c4C[C@@]4(O)[C@@H](C2)N(CC2CC2)CC[C@]314)C[C@@]1(O)[C@H]2Cc3ccc(O)c4c3[C@@]1(CCN2CC1CC1)[C@H]5O4` is “inactive”.
For `NCCc1c[nH]c2ccccc12` the value was “inactive”.
Regarding `Cc1nccc2c1[nH]c1ccccc12`, the result was inactive.
For the compound `O=C(Cc1ccc(Cl)c(Cl)c1)N1CCCCC1CN1CCCC1` (stereo not given), the call was inactive.
For `O=C1CCCN1CC#CCN1CCCC1` the value was “inactive”.
The entry for `c1ccc(CCCN2CCN(CCOC(c3ccccc3)c3ccccc3)CC2)cc1` is “inactive”; for `O=C(N[C@H]1CN2CCC1CC2)c1ccc(Cl)cc1` it is “inactive”.
As for `NC(=NCCC[C@H](N)C(=O)O)N[N+](=O)[O-]`, the compound was called inactive.
With `NC1CC1c1ccccc1` (stereo not given), the call was inactive.
For `CC(Cc1ccc(O)cc1)NCC(O)c1cc(O)cc(O)c1` (stereo not given) the value was “inactive”; for `NC(CP(=O)(O)O)C(=O)O` (stereo not given), “inactive”.
For `C#CCOC(=O)C1=CCCN(C)C1`, the compound was classed as inactive.
As to `C[C@@H]1O[C@H](C[N+](C)(C)C)C[C@H]1O`, the compound was called inactive.
For `CCCN(CCC)[C@@H]1CCc2ccc(O)cc2C1` the value was “inactive”.
With `CN[C@@H]1C[C@@H](c2ccc(Cl)c(Cl)c2)c2ccccc21`, the compound was called inactive.
Turning to `NCc1cc(=O)[nH]o1`, the compound was called inactive.
In the case of `CC(=O)[C@H]1CCC2C3CC[C@H]4C[C@H](O)CC[C@]4(C)C3CC[C@@]21C` (stereo not given in full), the compound was called inactive.
The entry for `O=C(O)Cc1cnc[nH]1` is “inactive”; for `CC[C@@H](C(N)=O)N1CCCC1=O` it is “inactive”; for `C[C@@H](N)Cc1cnc[nH]1` it is “inactive”.
`CNCCc1ccc(O)c(O)c1`: the compound was called inactive.
The entry for `O=C(O)[C@@H]1CCN1` is “inactive”; for `C[C@]12CCC3C(CC[C@H]4C[C@H](O)CC[C@]34C)C1CC[C@@H]2C(=O)CO` (stereo not given in full) it is “inactive”.
